What is called inhibition is the drop in the measured response relative to a control, in per cent.

The campaign covered roughly 340,000 compounds. About 1,000 (0.29%) were called active. A selection follows. Results with a measured potency or affinity are listed apart. Values without a mark were called inactive. No stated cut-off is given here; in the data, inconclusive means inhibition above about 27% without an active follow-up result; inactive means below that.

A short description of this experiment: NS1A inhibition, H1N1 influenza, cell based functional assay (AID 504329). As to conditions: percent inhibition, at 12.5 µM, active compounds read high.
As to `O=C(NCc1ccco1)c1nn(-c2ccccc2)c(=O)c2ccccc12`, the inhibition was 0.06%.

`O=C(COC(=O)CSc1ccc2ccccc2c1)NCc1ccc2c(c1)OCO2`: the inhibition was 2.14%.

Regarding `CC(C)(C)CC(C)(C)NCC(O)COc1ccc2c(c1)CCC2` (centres undefined), the inhibition was 5.01%.

Take `Cc1ccc(S(=O)(=O)NC2CCCCC2)c(C)c1NS(C)(=O)=O`: the inhibition is 3.57%.

Take `Cc1ccc(-c2nn(-c3ccccc3Cl)cc2C(=O)NCC2CCCO2)cc1` (centres undefined): the inhibition was -0.44%.

Consider `COCCN(CC(=O)Nc1cccc(C)c1C)C(=O)Cc1cccs1`, for which the inhibition is -7.25%.

Regarding `Cc1cc(S(=O)(=O)N(Cc2ccccc2F)C2CC2)ccc1-n1cnnn1`, the inhibition was 6.46%.

As for `O=C(Nc1ccccc1)OCN1C(=O)c2ccccc2C1=O`, the inhibition was 2.63%.

For `CC(C)(C)C(=O)O/N=C1/C(=O)N(c2ccccc2)c2ccccc21`, the inhibition was -9.74%.

Consider `CCN(CC)c1ccc(/C=C(\C#N)C(N)=O)cc1`, for which the inhibition is 2.41%.

In the case of `CCc1ccc(/C=C(/C#N)C(N)=S)cc1`, the inhibition was -1.52%.

As for `CCN(CC)S(=O)(=O)c1ccc2oc(Nc3ccccc3)nc2c1`, the inhibition was 10.4%.

In the case of `[O-]c1c[n+](-c2ccc(-[n+]3cc([O-])on3)cc2)no1`, the inhibition was 3.68%.

For `Cc1c(C)c2cccnc2c2ncccc12`, the inhibition was 3.77%.

`Cc1cccc2cccnc12`: the inhibition was -13.9%.

Consider `Cc1ccnc2c1ccc1ccccc12`, for which the inhibition is -14.1%.

For `Cc1ccc2c(C)ccc(O)c2n1`, the inhibition is -11%.

Take `Cc1n[nH]c(=O)c2c(NC(=O)CSc3nc4ccccc4c(=O)n3-c3ccc(OC(F)F)cc3)oc(C)c12`: the inhibition was -4.1%.

`CC(=O)N(C)C1=Nc2ccc(Cl)cc2C(c2ccccc2)=[N+]([O-])C1`: the inhibition is -5.29%.

On to `CCN(Cc1ccccc1)C(=O)COC(=O)CNS(=O)(=O)c1ccc(C)cc1`, for which the inhibition was -5.52%.

As to `CN(NC(=O)c1ccco1)c1nc2ccccc2nc1C(F)(F)F`, the inhibition is -6.87%.

Take `Cc1cc(-c2ccc(C)c(S(=O)(=O)Nc3cccc(CN4CCCC4)c3)c2)on1`: the inhibition is -3.07%.

Turning to `COc1ccccc1NC(=O)Nc1ccccc1C(=O)NCCCN1CCOCC1`, the inhibition was -12.4%.

For the molecule `CCOc1ccc(N2CC(C(=O)N3CCCc4ccccc43)CC2=O)cc1` (centres undefined), the inhibition is 0.32%.

With `Cc1ccc(S(=O)(=O)N2CCOCC2)cc1NC(=O)C1=NN(c2ccccc2)C(=O)CC1`, the inhibition was -4.05%.

`CCN(CC)CCn1c2ccccc2c2nc3ccccc3nc21`: the inhibition was -13.6%.

On to `Oc1cccc(Nc2c3ccccc3nc3ccccc23)c1`, for which the inhibition is 8.39%.

As for `Cc1ccccc1N1CCN(C2CCCN(C(=O)c3snnc3C)C2)CC1` (centres undefined), the inhibition was -10.7%.

As for `O=C1Nc2ccc(Br)cc2/C1=N\N=C\C1=C(N2CCOCC2)C(=C/c2ccccc2)/CC1`, the inhibition was 20.8%.

With `O=CC1=C(N2CCOCC2)/C(=C\c2ccccc2)CC1`, the inhibition was -9.74%.

As to `Cc1ccc(S(=O)(=O)CCC(=O)OCCOc2cccc(Br)c2)cc1`, the inhibition is -115%.

Regarding `Cc1cccc(OCCOC(=O)c2c(-c3ccccc3)noc2C)c1`, the inhibition is -11.5%.

Turning to `COc1ccc(S(=O)(=O)NCc2cccnc2)cc1NC(=O)c1ccccc1C`, the inhibition is -8.44%.

Consider `CS(=O)(=O)N(CC(=O)Nc1ccccc1-c1ccccc1)c1ccc(F)cc1`, for which the inhibition was 1.39%.

Take `O=C(Nc1cccc(Cl)c1)c1ccc(-n2cncn2)c([N+](=O)[O-])c1`: the inhibition was 2.4%.

As for `CC(C(=O)OCC(=O)c1ccccc1)N1C(=O)c2ccccc2C1=O` (centres undefined), the inhibition was -4.62%.

As for `CC(=O)c1cc2c(cc1NC(=O)C1CCC1)OCO2`, the inhibition is 10.9%.

For `C/C(=N\N=c1/sc2ccccc2n1C)c1ccc(N2CCOCC2)cc1`, the inhibition was -7.4%.

Take `Cn1c(=Nc2ccc(N3CCOCC3)cc2)ccc2ccccc21`: the inhibition was -15.9%.

As to `Cn1c(N)c(C(=O)CSc2nnc3n2CCCCC3)c(=O)n(C)c1=O`, the inhibition is -13.2%.

For `CCOc1ccc(CNCCCSc2ncccn2)cc1`, the inhibition was 4.75%.

Turning to `CCOC(=O)N1CCN(C(=O)c2ccc3nc(-c4ccccc4)c(-c4ccccc4)nc3c2)CC1`, the inhibition was 2.02%.

Turning to `O=C(Nc1nc(-c2cccs2)cs1)c1ccc([N+](=O)[O-])o1`, the inhibition is -3.14%.

For the molecule `Cc1ccc(-c2csc(NC(=O)c3ccc([N+](=O)[O-])o3)n2)cc1`, the inhibition was 6.86%.

As for `Cc1ccc(C(=O)Nc2nc(-c3cccnc3)cs2)o1`, the inhibition is -17%.

As for `O=C(Nc1nc(-c2ccccn2)cs1)c1cc2ccccc2o1`, the inhibition was 25.1%.

In the case of `COc1ccccc1C(=O)Nc1ccc2c(c1)n(C)c(=O)n2C`, the inhibition is -3.88%.

For the molecule `CC(C)CN(C(=O)c1ccc(C(F)(F)F)cc1)c1c(N)n(CC(C)C)c(=O)[nH]c1=O`, the inhibition was -4.85%.

Consider `CCCCNC(=S)Nc1ccc2nc(N3CCN(CC)CC3)cc(C)c2c1`, for which the inhibition was 9.06%.

As for `COc1ccc(OCCCC(=O)Nc2ccc(OC)c(S(=O)(=O)N3CCOCC3)c2)cc1`, the inhibition was -7.67%.

On to `CNC(=O)c1ccc(Nc2nnc(C)c3ccccc23)cc1`, for which the inhibition is -2.75%.

In the case of `O=C1NCCN1CCN1C(=O)c2ccccc2NC1c1ccccc1` (centres undefined), the inhibition was -24.1%.

Regarding `CCn1c(/C=C2\C(=O)N(C(C)C)c3ccccc32)nc2ccccc2c1=O`, the inhibition was -0.25%.

Regarding `CC(C)N1C(=O)/C(=C/c2nc3ccccc3c(=O)n2-c2ccccc2)c2ccccc21`, the inhibition was 27.7%.

For the molecule `CC(C)Sc1cc(N2CCCC2)nc(-c2ccccc2)n1`, the inhibition is -8.52%.

For `COc1ccc(CNC(=O)C2CCCN2C(=O)NC2CCCCC2)cc1` (centres undefined), the inhibition was 8.99%.

In the case of `COc1ccc(S(N)(=O)=O)cc1N(C)S(=O)(=O)c1ccccc1`, the inhibition is -8.33%.

Regarding `NC1=NC(=Nc2cccc(S(N)(=O)=O)c2)c2ccccc21`, the inhibition is -7.83%.

On to `O=CN1CCc2scc[n+]2-c2ccccc21`, for which the inhibition was -18.5%.

Take `C=CCNC(=S)N/N=C(\C)c1ccc(OC)cc1`: the inhibition is 1.71%.

In the case of `C/C(=N\NC(=S)Nc1ccc(C)cc1)c1cccc(N)c1`, the inhibition is 3.24%.

As to `C=CCNC(=S)N/N=C(\C)c1cccnc1`, the inhibition was 1.12%.

On to `COc1ccccc1NC(=O)C/C(C)=N/NC(=O)c1ccccn1`, for which the inhibition is 12.6%.

As for `CCCCCC(=O)N/N=C(\C)c1ccccn1`, the inhibition is 5.83%.

Turning to `C/C(Cc1ccccc1)=N\NC(=O)c1ccccn1`, the inhibition was -7.02%.

With `COc1ccccc1NC(=S)Nc1ccccn1`, the inhibition is -3.02%.

In the case of `C/C(=N\NC(=O)CCCNc1ccc(C)cc1)c1ccccn1`, the inhibition was -0.81%.

On to `CC1(C)Oc2ccc(C(=O)NC3CCCC3)cc2N(CC(=O)NC2CCCCC2)C1=O`, for which the inhibition is -5.58%.

Take `Cc1cc(C)nc(Nc2ccccc2Cl)n1`: the inhibition is -3.84%.

As for `CN(CC(=O)Nc1ccc2c(c1)OCO2)S(=O)(=O)c1ccc(F)cc1`, the inhibition was 0.79%.

In the case of `Cc1cccc(NC(=S)Nc2ccccn2)c1`, the inhibition is 3.18%.

Take `S=C(NCCc1ccccn1)Nc1cccc(Cl)c1`: the inhibition was -6.8%.

Turning to `S=C(NCc1ccccn1)Nc1cccc(Cl)c1`, the inhibition was 10.7%.

Turning to `C/C(=N\NC(=S)Nc1cccc(C)c1)c1ccccc1`, the inhibition was 2.46%.

Consider `Cc1nc(-c2ccc(Cl)cc2)sc1C(=O)O`, for which the inhibition was -5.39%.

`O=C1COc2ccc(S(=O)(=O)N3CCN(c4ccccc4)CC3)cc2N1`: the inhibition was 6.48%.

With `CN(CC(=O)N1CCN(C2CCCCC2)CC1)S(=O)(=O)c1cccc2nsnc12`, the inhibition is 0.79%.

With `CC(Sc1nnc(-c2cccnc2)o1)C(=O)NC1CCCC1` (centres undefined), the inhibition is -4.28%.

Consider `c1cnc2ccc(-c3ccc4ncccc4c3)cc2c1`, for which the inhibition was 2.05%.

On to `CC(=O)N(C)c1ccc(N=Nc2ccc3ncccc3c2)cc1`, for which the inhibition was 18.9%.

Consider `Nc1ccc(N=Nc2ccccc2)cc1`, for which the inhibition was 10.5%.

As to `Nc1ccc(N=Nc2ccc(N)cc2)cc1`, the inhibition is -2.48%.

`Cc1ccc2ncccc2c1`: the inhibition was -1.21%.

For `Nc1ccc2ncccc2c1`, the inhibition is 7.98%.

Regarding `CC(C)CN(C(=O)c1ccc(=O)n(C)n1)c1c(N)n(Cc2ccccc2)c(=O)[nH]c1=O`, the inhibition was -3.79%.

As to `COc1ccccc1NS(=O)(=O)c1cccc(NC(=O)c2cncc(Br)c2)c1`, the inhibition is -6.77%.

For `COc1cccc(Oc2c(C)oc3c(CN4CCOCC4)c(O)ccc3c2=O)c1`, the inhibition is 8.63%.

For `Cn1c(N)c(C(=O)CSc2nc3ccccc3c(=O)n2Cc2ccccc2)c(=O)n(C)c1=O`, the inhibition is 10.1%.

For the molecule `Cc1ccc(CNC(=O)CCC2CCCN(Cc3c(C)nn(C(C)C)c3C)C2)o1` (centres undefined), the inhibition was 7.13%.

For `Cc1ccc(Cn2c(C(CO)Nc3nc(-c4ccc(Cl)c([N+](=O)[O-])c4)cs3)nc3ccccc32)cc1` (centres undefined), the inhibition is 1.74%.

As to `O=C(Cc1cccs1)Nc1nnc(SCC(=O)NC2CCCCC2)s1`, the inhibition was 3.29%.

On to `CCN(CC)c1nc(-c2ccccn2)nc(-c2ccccc2)c1C#N`, for which the inhibition was 2.62%.

For the molecule `CC(C)Nc1nc(-c2ccccn2)nc(-c2ccccc2)c1C#N`, the inhibition is 1.07%.

For the molecule `Cc1nnc(-c2ccccc2)nc1N(C)C`, the inhibition was -13.6%.

Consider `c1ccc(-c2nc(NC3CCCC3)c3ccccc3n2)cc1`, for which the inhibition was -1.14%.

For `C=CCNc1nc(-c2ccccc2)c(C(=O)OCC)cc1C#N`, the inhibition is 10.4%.

In the case of `CC(C)Nc1nc(-c2ccccc2)nnc1-c1ccccc1`, the inhibition was -7.91%.

As to `C=CCNc1cc(C(F)(F)F)nc(-c2ccccn2)n1`, the inhibition was -12.7%.

For `Oc1ccccc1-c1nc(NC2CCCC2)c2ccccc2n1`, the inhibition was -9.82%.
